Drawing on PubChem BioAssay (NCATS), this text covers Potency for 40 compounds.

Records with an inconclusive call do not appear. Entries that show only a call come without a potency. Active and inactive are the calls of the source. The call rests on the fitted dose curve; in most records, active means well fitted inhibition curve with a large enough effect; inconclusive means small, poorly fitted or top-dose-only effect; inactive means no such curve, though single readings can be large or run the other way.
Potency means the concentration at half of the fitted maximal effect.

The experiment in a line: S16 Schwann cell PMP22 intronic element firefly luciferase assay (AID 624032). Further: nearly all actives have a fitted effect of over 30% in size. The note with it: S16 rat Schwann cells, PMP22 element FLuc, 24 h; series mostly up to 57.5 µM. An excerpt: Charcot-Marie-Tooth-Association [CMTA]
National Center for Advancing Translational Sciences [NCATS]
Charcot-Marie-Tooth (CMT) disease was first characterized by Jean-Martin Charcot and Pierre Marie in France and, independently, by Howard Henry Tooth in England in 1886. CMT is one of the most common inherited neurological diseases, affecting approximately 1 in 2,500 Americans. […] The most prevalent type of CMT is known as CMT1A and caused by a duplication of the PMP22 gene which leads to over-expression of this protein. PMP22 is a glycosylated intrinsic membrane protein accounting for 2-5% of the myelin protein content, and its over-expression results in demyelination and subsequently axonal loss.
A pair of cellular transcription-based assays was developed in the S16 rat Schwann cell lines (Hai, M., et al., 2002) stably transfected with orthogonal reporters - firefly luciferase (Fluc) and beta-lactamase (beta-Lac) - whose expression is driven by an intronic regulatory element of the PMP22 gene (Jones, E.A., et al., 2011) to recapitulate endogenous expression of PMP22. The current assay employs Fluc to report on PMP22 expression. A comprehensive library of approved drugs, the NCGC Pharmaceutical Collection (Huang, R., et al., 2011), was screened in the cross-validating platform of the orthogonal reporter assays to identify drug modulators inhibitory towards PMP22 expression.
A set of counter-screens was devised to address non-specific activity of the library. An ATP-dependent CellTiter-Glo assay (developed by Promega Corp) was utilized to control cell viability. In addition, biochemical Fluc enzyme assay was performed to assess direct inhibition of the Fluc enzymatic activity.
Hai, M., Muja, N., DeVries, G.H., Quarles, R.H. and Patel, P.I. Comparative analysis of Schwann cell lines as model systems for myelin gene transcription studies. J Neurosci Res, 2002. 69(4): pp 497-508
Huang, R., Southall, N., Wang, Y., Yasgar A., Shinn P., Jadhav, A. , Nguyen, D.-T. and Austin, C.P., The NCGC pharmaceutical collection: a comprehensive resource of clinically approved drugs enabling repurposing and chemical genomics. Sci Transl Med, 2011. 3(80): p. 80ps16.
S16 Schwann cell PMP22 intronic element firefly luciferase assay
The FLuc-expressing S16 cells were seeded in white solid 1536-well plates at between 500-750 cells/4uL in DMEM medium containing 10% FBS, w/o phenol red. After overnight incubation at 37 degree Celsius/5% C02, 23 nL of compounds or DMSO were delivered to each well using a pin tool, followed by 24h-incubation at 37 degree Celsius/5% C02. Then 4 uL ONE-Glo luminescent substrate mix (Promega) was added to each well. Luminescence was measured on a ViewLux plate reader (Perkin Elmer). The % activity was determined by normalizing to the average readings of PTC124 (a positive control) - treated cells relative to DMSO-treated cells (0% Activity). The concentration-effect curves were then classified based on curve quality (r2), response magnitude and degree of measured activity.
`CCCCc1ncc(/C=C(\Cc2cccs2)C(=O)O)n1Cc1ccc(C(=O)O)cc1`: the Potency result was “inactive”. As for `CC(=O)CCC(=O)O`, the entry is “inactive”; as for `O=C(O)c1ccccn1`, “inactive”; as for `CC(=O)NC(Cc1ccccc1)C(=O)O` (stereo not given), “inactive”. As for `CC1=C(CC(=O)O)c2cc(F)ccc2/C1=C\c1ccc(S(C)=O)cc1` (stereo not given), the entry is “inactive”. Turning to `C[C@H]1O[C@@H](n2cc(F)c(=O)[nH]c2=O)[C@H](O)[C@@H]1O`, the Potency result was “inactive”. As to `O=C1NS(=O)(=O)c2ccccc21`, the Potency entry was “inactive”.

Regarding `CNCCCC1c2ccccc2C=Cc2ccccc21`, the Potency was 12.3 µM (active). On to `NC(=O)NC(=O)Cc1ccccc1`, for which the Potency result is “inactive”. On to `O=C(O)COc1nn(Cc2ccccc2)c2ccccc12`, for which the Potency result is “inactive”. As to `Nc1ccc(S(=O)(=O)Nc2ccccc2)cc1`, the Potency result is “inactive”. For the compound `C=Cc1c(C)c2cc3[nH]c(cc4nc(cc5nc(cc1[nH]2)C(C)=C5CCC(=O)O)C(CCC(=O)O)=C4C)c(C)c3C=C`, the Potency was 12.8 µM (active). Take `O=C1OC(OC(=O)c2cccnc2Nc2cccc(C(F)(F)F)c2)c2ccccc21` (stereo not given): the Potency is 7.21 µM (active). Turning to `CC[C@@]1(c2ccccc2)NC(=O)N(C)C1=O`, the Potency result is “inactive”. Take `O=C(O)[C@@H]1CSCN1`: the Potency result was “inactive”. `CC1(C)CO[C@@H](CC(=O)O)CN1`: the Potency result was “inactive”.

Regarding `CC12CCC(CC1)C(C)(C)O2`, the Potency result was “inactive”. As for `OCC(O)CN1CCN(c2ccccc2)CC1` (stereo not given), the Potency entry was “inactive”. As for `C[C@]12C[C@H](O)[C@H]3[C@@H](CCC4=CC(=O)CC[C@@]43C)[C@@H]1CC[C@@H]2C(=O)CO`, the Potency result was “inactive”. In the case of `CCOC(=O)c1ccc(O)cc1`, the Potency entry is “inactive”. In the case of `NC(CSCC(=O)O)C(=O)O` (stereo not given) it was “inactive”.

As for `CN1CCC[C@@H]1Cc1c[nH]c2ccc(CCS(=O)(=O)c3ccccc3)cc12`, the Potency entry is “inactive”. Consider `CN(C)CCN(Cc1ccccc1)c1ccccn1`, for which the Potency result is “inactive”. For the compound `O=C(O)c1ccccc1O`, the Potency entry is “inactive”. On to `CC(C)(C)C(=O)NCCCC(=O)O`, for which the Potency result is “inactive”. In the case of `Cc1c(Cl)cccc1Nc1ccccc1C(=O)O` it was “inactive”; in that of `Cc1ccc(C(C)C)cc2c(C)ccc1-2`, “inactive”; in that of `CC(C(O)c1ccc(O)cc1)N1CCC(Cc2ccccc2)CC1` (stereo not given), 25.6 µM (active). As to `O=C(O)CC(O)C(=O)O` (stereo not given), the Potency result is “inactive”.

Consider `CCCCOc1cc(C(=O)OCCN(CC)CC)ccc1N`, for which the Potency result was “inactive”.

Consider `O=C1O[C@H]([C@@H](O)CO)C(O)=C1O`, for which the Potency entry was “inactive”. Regarding `O=C(O)c1ccccc1-c1ccc(C(F)(F)F)cc1`, the Potency entry is “inactive”. In the case of `O=C(O)CN1C(=O)c2cccc3cccc(c23)C1=O` it was “inactive”; in that of `NCCNCCNCCNCCN`, “inactive”. For `Nc1ccc(S(=O)(=O)NC(=O)c2ccccc2)cc1`, the Potency result is “inactive”. Consider `CCC(=O)Nc1ccc(O)cc1`, for which the Potency result is “inactive”. In the case of `CCCCOC(=O)c1ccc(O)cc1`, the Potency entry is “inactive”. In the case of `Cc1cc2c(cc1S(N)(=O)=O)S(=O)(=O)CCC2` it was “inactive”. For the compound `CCCCCCCCCCCCOS(=O)(=O)O`, the Potency result was “inactive”.

Turning to `COc1ccc(S(=O)(=O)Nc2nnc(CC(C)C)s2)cc1`, the Potency result is “inactive”.
